Jurkat NFkB inh: lowers PMA/ionomycin-induced NF-kB signal in Jurkat cells; PMA/ionomycin-induced NF-kB luciferase reporter, luminescence; inhibition, % at 4 µM; hit rate 0.53% among 330,000; in the data active = inhibition above about 50%
Mdm2-MdmX inh: inhibitors of human Mdm2/MdmX interaction; inhibition, % at 8 µM; O15151+Q00987; SaOS-2 split-luciferase Mdm2/MdmX complementation, luminescence; hit rate 3% among 330,000;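 active = inhibition of at least 50% at 8 µM in the primary screen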
aSyn 5UTR inh: MLPCN primary screen, SNCA 5' untranslated region. alpha-synuclein 5'UTR reporter, inhibitor activity. inhibition, % (tested at 7.5 µM). hit rate 0.82% among 300,000; in the data active = inhibition above about 60%; inconclusive = no clear call, values can overlap the other calls;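 note: H4 neuroglioblastoma cells stably carrying SNCA 5'UTR luciferase fusion; 0% = DMSO wells and 100% = positive control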
Gli-Sufu block: blocks Gli-Sufu signaling in a luciferase reporter | inhibition, % at 5 µM | AID 588413 | hit rate 0.74% among 340,000 | Sufu-KO-LIGHT fibroblasts, Gli luciferase reporter luminescence;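 active = inhibition above about 55%, limit read from the data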;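 note: 0% = DMSO-treated cells and 100% = wells with medium but no cells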
CSC inhib: cancer stem cell inhibition. inhibition, % at 7.5 µM. cancer stem cell-like cells viability, luminescence. AID 2717. hit rate 1.1% among 300,000; in the data active = inhibition above about 75%; inconclusive = no clear call, values can overlap the other calls; tested in HMLE shEcad cells
697 NFkB inh: inhibitors of the PMA/ionomycin-induced NF-kB reporter in 697 B cells. 697 B-cell NF-kB luciferase reporter, 16 h. inhibition, % at 4 µM. hit rate 0.33% among 330,000. AID 435022; in the data active = inhibition above about 35%
Jurkat NFkB conf: lowers PMA/ionomycin-induced NF-kB signal in Jurkat cells | shares compounds with Jurkat NFkB inh | Jurkat NF-kB luciferase, 16 h | inhibition, % at 4 µM | hit rate 27% among 2,700 | AID 435020;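 active = inhibition reaching about 45% at 4 µM in either replicate, limit read from the data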;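 note: plate controls were PMA/ionomycin stimulated DMSO wells for no effect and unstimulated DMSO wells for full effect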
697 NFkB conf: lowers PMA/ionomycin-induced NF-kB signal in 697 B cells | hit rate 35% among 2,000 | 697 B-cell NF-kB luciferase, 16 h | inhibition, % at 4 µM | shares compounds with 697 NFkB inh; in the data active = inhibition mostly above about 28%, no sharp cut-off; inactive = mostly below about 22%
Mdm2-MdmX conf: human Mdm2/MdmX binding inhibition, confirmed. shares compounds with Mdm2-MdmX inh. luminescent assay. inhibition, % at 8 µM. hit rate 55% among 10,000. AID 489028; in the data active = inhibition above about 40%
Full FLuc ctr: full-length luciferase inhibition in Mdm2/MdmX counter-screen; inhibition, % at 8 µM; shares compounds with Mdm2-MdmX inh; SaOS-2 full-length luciferase counterscreen, luminescence; hit rate 77% among 6,200;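 active = mean inhibition at 8 µM reaching about 37%, which flags the compound as non-specific, limit read from the data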;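 note: p53-null SaOS-2 cells with luciferase driven by a doxycycline-inducible promoter; compound on cells about two nights before reading with doxycycline added after day one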
Gli antag conf: Gli-SUFU antagonism confirmation, single concentration; shares compounds with Gli-Sufu block; Sufu-KO-LIGHT cells, Gli luciferase reporter, luminescence; inhibition, % at 5 µM; hit rate 40% among 2,500;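 active = mean inhibition at 5 µM reaching about 45%, limit read from the data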;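 note: plate controls were DMSO-treated cells for no effect and wells lacking cells for full effect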
SufuKO cytotox: cytotoxic in Gli-SUFU antagonist counter-screen; shares compounds with Gli-Sufu block; Sufu-KO-LIGHT cells cytotoxicity, ATP luminescence; cytotoxicity, % at 5 µM; hit rate 32% among 2,500; AID 651994;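 active = mean cytotoxicity at 5 µM above about 25%, limit read from the data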;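 note: cells exposed to compound overnight for roughly 16 to 18 hours; plate controls were DMSO wells with cells for no effect and medium without cells for full effect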
Wnt3a cs: counter-screen for Gli-SUFU antagonists: Wnt3a reporter inhibition; shares compounds with Gli-Sufu block; Wnt-LIGHT cells, Wnt3a-driven luciferase reporter, luminescence; inhibition, % at 6.25 µM; hit rate 20% among 2,500; AID 651995;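 active = mean inhibition above about 25%, limit read from the data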
The depositor's hits bear a star; u = inconclusive; x = no result shown. Compounds with a hit are over-represented: about 4.5% of the library has one in this group of screens.

SMILES	Jurkat NFkB inh	Mdm2-MdmX inh	aSyn 5UTR inh	Gli-Sufu block	CSC inhib	697 NFkB inh	Jurkat NFkB conf	697 NFkB conf	Gli antag conf	SufuKO cytotox	Wnt3a cs	others
Cc1cc(NC(=O)C2CCN(S(=O)(=O)c3cnc[nH]3)CC2)ccc1Br	-3	22	3	-3	-1	2	x	x	x	x	x
Cc1cccc(/C=N/Nc2cc(N3CCOCC3)nc(N3CCOCC3)n2)c1	66*	18	-19	60*	46	58*	9	7	41	34*	-103
COc1ccc(/C=C/C(=O)c2cc(F)ccc2OC(=O)c2ccccc2)cc1OC	58*	68*	67*	50	47	-221	61*	x	60*	49*	16	Mdm2-MdmX conf=58*;Full FLuc ctr=98*
O=C(COC(=O)c1c2c(nc3ccccc13)/C(=C\c1ccco1)CC2)NC1CCCC1	x	x	x	10	x	x	x	x	x	x	x
CC(=O)c1c(C)[nH]c(C(=O)OCC(=O)Nc2ccc(C)cc2[N+](=O)[O-])c1C	62*	51*	-26	77*	-8	48*	69*	27	80*	27*	28*	Mdm2-MdmX conf=37;Full FLuc ctr=58*
CCc1nnc(NC(=O)CCC(=O)NCC2CCCO2)s1 (stereo not drawn)	9	8	19	50	-13	21	x	x	22	23	-14
COc1ccc(C2=NOC(C(=O)NCc3ccccc3)C2)cc1 (stereo not drawn)	64*	39	-16	55*	64	-92	14	x	38	54*	-31
CCCCC(=O)Nc1ccc2oc(-c3ccncc3)nc2c1	-2	6	-31	-3	-5	-25	x	x	x	x	x
C=CCN1C(=S)CC(c2ccccc2)=Nc2ccccc21	5	8	-8	-1	x	-1	x	x	x	x	x
COc1ccc2cc(-c3ccccc3)ncc2c1	-202	-127	-65	-125	-3	-327	-131	-303	x	x	x
C[n+]1c2n(c3ccccc31)N=C(c1cc(C(C)(C)C)c(O)c(C(C)(C)C)c1)CS2	52*	78*	68*	89*	-14	-8	3	x	x	x	x	Mdm2-MdmX conf=75*;Full FLuc ctr=38*
Cc1ccc(C(=O)CN2C(=O)c3ccccc3S2(=O)=O)cc1	81*	98*	109*	78*	0	73*	66*	51*	87*	26*	95*	Mdm2-MdmX conf=96*;Full FLuc ctr=23
Cc1nc2ccccc2c2c1CC(C(C)(Cl)Br)O2 (stereo not drawn)	56*	15	2	55*	-10	-45	56*	x	58*	22	7
Cc1onc(-c2c(F)cccc2Cl)c1C(=O)OCC(=O)Nc1cccc(S(=O)(=O)N(C)C)c1	x	x	x	53	x	x	x	x	12	6	-50
COc1ccc(C(=O)N2CCN(c3ccc([N+](=O)[O-])c(NCCc4ccc(OC)c(OC)c4)c3)CC2)cc1	73*	22	16	79*	8	15	75*	x	76*	32*	-17
Cc1cccc(N2CCN(C(=O)c3ccc(Cl)c(NC4=NC5CS(=O)(=O)CC5S4)c3)CC2C)c1 (stereo not drawn)	7	21	10	-6	3	6	x	x	x	x	x
Cc1ccc2oc(=O)n(CCCOc3ccccc3C)c2c1	-3	-1	-18	-6	-1	-13	x	x	x	x	x
CCN(CC)CCCNC(=O)C1c2ccccc2C(=O)N(C)C1c1ccc(OC)cc1 (stereo not drawn)	-6	7	-12	-32	-2	17	x	x	x	x	x
Cc1ccc(-c2cc(-c3ccc(C)cc3O)[nH]n2)cc1	-200	-106	-160	-89	-2	-261	-107	-272	x	x	x

Bioassay records: PubChem, several laboratories
